What was measured:
Test in all cases: log2 ratio of Biotin-Ahx-Ub-VS probe labelling (fragment/DMSO); higher = less target engagement (more negative = stronger competition), active = hit call of the paper (q ≤ 0.05, log2 ratio ≤ -1)
Conditions in all cases: compound concentration: 200 uM; treatment time: 3 h
USP34 = USP34 (UniProt Q70CQ2)
Outline: (§1)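 Fragment (200 µM) or vehicle was incubated for 3 h with triplicate HEK293T lysate samples of 495 µg, which were then treated with Biotin-Ahx-Ub-VS at 0.5 µM final for 1 h. Labelled DUBs were enriched on NeutrAvidin, digested with LysC and trypsin, and analysed by diaPASEF LC-MS/MS. Values are average log2 fragment/vehicle ratios from an unpaired t-test on global-median-normalised Spectronaut label-free quantities, using proteins with ≥2 unique peptides.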

USP36 = target: T1, USP36 (UniProt Q9P275)
T1 sequence (whole entry): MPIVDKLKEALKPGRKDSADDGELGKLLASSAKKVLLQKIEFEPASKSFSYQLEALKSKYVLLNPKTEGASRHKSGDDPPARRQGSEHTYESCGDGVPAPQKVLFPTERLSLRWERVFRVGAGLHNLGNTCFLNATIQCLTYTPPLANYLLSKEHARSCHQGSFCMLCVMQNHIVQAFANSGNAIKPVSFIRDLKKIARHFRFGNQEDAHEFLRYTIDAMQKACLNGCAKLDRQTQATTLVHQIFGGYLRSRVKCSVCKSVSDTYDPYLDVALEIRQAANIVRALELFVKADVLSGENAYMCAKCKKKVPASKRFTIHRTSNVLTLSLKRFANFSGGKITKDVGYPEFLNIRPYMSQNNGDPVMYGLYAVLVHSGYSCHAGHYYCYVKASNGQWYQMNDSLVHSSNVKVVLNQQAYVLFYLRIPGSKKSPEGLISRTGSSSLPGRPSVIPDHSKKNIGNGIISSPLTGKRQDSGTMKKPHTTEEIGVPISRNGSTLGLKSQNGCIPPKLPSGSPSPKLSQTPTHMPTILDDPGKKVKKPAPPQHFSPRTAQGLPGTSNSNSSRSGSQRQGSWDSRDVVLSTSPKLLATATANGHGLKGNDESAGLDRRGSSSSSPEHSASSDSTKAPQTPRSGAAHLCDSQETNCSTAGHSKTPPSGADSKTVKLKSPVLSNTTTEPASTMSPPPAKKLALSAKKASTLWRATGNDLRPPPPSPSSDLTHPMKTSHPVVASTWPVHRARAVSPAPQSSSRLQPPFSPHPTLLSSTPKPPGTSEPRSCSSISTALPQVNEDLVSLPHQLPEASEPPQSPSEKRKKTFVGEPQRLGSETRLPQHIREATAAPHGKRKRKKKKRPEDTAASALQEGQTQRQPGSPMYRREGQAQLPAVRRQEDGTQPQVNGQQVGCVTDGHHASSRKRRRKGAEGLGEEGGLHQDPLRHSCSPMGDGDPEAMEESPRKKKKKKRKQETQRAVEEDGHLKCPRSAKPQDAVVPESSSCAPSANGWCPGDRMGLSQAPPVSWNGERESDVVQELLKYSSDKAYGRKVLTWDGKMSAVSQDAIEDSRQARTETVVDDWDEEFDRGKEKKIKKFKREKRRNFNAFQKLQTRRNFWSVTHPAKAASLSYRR
Outline: as §1

USP38 = target: T2, USP38 (UniProt Q8NB14)
T2 sequence (whole entry): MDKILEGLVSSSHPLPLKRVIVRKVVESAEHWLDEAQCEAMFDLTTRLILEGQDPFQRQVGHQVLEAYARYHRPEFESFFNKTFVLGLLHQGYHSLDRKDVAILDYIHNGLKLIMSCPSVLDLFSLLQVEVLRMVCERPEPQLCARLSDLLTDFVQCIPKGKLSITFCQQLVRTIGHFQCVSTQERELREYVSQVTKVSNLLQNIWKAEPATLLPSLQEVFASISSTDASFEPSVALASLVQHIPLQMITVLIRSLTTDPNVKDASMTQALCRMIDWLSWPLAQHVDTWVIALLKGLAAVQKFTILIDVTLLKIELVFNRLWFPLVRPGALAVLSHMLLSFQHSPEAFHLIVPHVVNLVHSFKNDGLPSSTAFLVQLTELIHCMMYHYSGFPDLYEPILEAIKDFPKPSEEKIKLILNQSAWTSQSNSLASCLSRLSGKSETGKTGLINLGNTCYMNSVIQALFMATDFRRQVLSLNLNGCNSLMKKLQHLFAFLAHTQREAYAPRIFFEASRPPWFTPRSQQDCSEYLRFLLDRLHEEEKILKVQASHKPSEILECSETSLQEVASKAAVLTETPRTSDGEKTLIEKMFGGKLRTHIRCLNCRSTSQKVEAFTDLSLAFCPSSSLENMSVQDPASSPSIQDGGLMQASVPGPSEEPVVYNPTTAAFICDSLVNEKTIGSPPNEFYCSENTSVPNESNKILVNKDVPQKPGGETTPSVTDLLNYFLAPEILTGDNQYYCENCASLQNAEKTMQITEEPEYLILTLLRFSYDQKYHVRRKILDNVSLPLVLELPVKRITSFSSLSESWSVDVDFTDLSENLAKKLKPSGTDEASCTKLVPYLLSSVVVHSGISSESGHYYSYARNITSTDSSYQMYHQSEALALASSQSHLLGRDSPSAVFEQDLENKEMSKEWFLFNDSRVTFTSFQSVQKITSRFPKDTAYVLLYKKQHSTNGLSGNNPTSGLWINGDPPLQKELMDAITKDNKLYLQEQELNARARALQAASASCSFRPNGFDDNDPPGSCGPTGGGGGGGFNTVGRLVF
Outline: as §1

USP39 = target: T3, USP39 (UniProt Q53GS9)
T3 sequence (whole entry): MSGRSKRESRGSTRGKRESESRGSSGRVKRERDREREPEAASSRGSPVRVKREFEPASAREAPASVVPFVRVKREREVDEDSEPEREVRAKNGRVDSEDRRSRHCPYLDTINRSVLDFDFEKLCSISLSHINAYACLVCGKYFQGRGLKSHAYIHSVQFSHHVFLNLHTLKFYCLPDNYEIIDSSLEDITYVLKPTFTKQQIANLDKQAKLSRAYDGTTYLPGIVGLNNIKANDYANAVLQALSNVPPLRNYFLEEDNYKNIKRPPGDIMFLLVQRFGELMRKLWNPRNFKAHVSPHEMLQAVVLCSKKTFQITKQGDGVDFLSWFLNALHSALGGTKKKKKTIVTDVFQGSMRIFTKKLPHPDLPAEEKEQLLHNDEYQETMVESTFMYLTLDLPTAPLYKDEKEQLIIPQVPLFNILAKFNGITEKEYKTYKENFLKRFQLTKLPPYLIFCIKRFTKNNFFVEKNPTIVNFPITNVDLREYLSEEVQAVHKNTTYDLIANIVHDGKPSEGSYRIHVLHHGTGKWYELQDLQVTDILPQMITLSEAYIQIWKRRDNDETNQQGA
Outline: as §1

USP4 = target: T4, USP4 (UniProt Q13107)
T4 sequence (whole entry): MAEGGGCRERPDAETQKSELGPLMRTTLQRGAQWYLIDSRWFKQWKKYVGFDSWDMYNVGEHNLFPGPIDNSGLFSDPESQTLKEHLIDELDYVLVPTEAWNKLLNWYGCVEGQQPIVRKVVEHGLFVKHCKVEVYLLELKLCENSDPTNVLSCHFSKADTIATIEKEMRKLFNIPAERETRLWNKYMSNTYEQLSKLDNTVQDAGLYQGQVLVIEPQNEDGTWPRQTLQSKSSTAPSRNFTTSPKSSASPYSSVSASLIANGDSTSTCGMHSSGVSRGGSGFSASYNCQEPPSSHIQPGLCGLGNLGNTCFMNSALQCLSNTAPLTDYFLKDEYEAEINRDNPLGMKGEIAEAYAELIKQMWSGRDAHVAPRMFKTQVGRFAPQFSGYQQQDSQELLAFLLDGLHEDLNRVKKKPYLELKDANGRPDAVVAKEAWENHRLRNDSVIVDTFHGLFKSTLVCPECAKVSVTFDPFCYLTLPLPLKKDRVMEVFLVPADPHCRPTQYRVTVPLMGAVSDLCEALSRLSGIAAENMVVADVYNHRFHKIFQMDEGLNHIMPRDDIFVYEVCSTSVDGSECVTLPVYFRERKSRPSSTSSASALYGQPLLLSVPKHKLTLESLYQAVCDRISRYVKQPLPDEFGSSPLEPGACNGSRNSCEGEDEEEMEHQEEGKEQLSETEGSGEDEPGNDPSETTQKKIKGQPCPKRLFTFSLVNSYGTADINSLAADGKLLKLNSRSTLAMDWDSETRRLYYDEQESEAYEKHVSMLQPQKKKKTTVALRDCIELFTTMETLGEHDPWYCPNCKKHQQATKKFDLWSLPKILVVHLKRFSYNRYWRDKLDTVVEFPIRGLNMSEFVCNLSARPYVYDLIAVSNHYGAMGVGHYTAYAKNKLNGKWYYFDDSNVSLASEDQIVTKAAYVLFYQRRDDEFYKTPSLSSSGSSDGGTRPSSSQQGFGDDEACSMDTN
Outline: as §1

Measured: log2 ratio of Biotin-Ahx-Ub-VS probe labelling

Chain of USP34 (Q70CQ2 whole entry, the tested form may be a part): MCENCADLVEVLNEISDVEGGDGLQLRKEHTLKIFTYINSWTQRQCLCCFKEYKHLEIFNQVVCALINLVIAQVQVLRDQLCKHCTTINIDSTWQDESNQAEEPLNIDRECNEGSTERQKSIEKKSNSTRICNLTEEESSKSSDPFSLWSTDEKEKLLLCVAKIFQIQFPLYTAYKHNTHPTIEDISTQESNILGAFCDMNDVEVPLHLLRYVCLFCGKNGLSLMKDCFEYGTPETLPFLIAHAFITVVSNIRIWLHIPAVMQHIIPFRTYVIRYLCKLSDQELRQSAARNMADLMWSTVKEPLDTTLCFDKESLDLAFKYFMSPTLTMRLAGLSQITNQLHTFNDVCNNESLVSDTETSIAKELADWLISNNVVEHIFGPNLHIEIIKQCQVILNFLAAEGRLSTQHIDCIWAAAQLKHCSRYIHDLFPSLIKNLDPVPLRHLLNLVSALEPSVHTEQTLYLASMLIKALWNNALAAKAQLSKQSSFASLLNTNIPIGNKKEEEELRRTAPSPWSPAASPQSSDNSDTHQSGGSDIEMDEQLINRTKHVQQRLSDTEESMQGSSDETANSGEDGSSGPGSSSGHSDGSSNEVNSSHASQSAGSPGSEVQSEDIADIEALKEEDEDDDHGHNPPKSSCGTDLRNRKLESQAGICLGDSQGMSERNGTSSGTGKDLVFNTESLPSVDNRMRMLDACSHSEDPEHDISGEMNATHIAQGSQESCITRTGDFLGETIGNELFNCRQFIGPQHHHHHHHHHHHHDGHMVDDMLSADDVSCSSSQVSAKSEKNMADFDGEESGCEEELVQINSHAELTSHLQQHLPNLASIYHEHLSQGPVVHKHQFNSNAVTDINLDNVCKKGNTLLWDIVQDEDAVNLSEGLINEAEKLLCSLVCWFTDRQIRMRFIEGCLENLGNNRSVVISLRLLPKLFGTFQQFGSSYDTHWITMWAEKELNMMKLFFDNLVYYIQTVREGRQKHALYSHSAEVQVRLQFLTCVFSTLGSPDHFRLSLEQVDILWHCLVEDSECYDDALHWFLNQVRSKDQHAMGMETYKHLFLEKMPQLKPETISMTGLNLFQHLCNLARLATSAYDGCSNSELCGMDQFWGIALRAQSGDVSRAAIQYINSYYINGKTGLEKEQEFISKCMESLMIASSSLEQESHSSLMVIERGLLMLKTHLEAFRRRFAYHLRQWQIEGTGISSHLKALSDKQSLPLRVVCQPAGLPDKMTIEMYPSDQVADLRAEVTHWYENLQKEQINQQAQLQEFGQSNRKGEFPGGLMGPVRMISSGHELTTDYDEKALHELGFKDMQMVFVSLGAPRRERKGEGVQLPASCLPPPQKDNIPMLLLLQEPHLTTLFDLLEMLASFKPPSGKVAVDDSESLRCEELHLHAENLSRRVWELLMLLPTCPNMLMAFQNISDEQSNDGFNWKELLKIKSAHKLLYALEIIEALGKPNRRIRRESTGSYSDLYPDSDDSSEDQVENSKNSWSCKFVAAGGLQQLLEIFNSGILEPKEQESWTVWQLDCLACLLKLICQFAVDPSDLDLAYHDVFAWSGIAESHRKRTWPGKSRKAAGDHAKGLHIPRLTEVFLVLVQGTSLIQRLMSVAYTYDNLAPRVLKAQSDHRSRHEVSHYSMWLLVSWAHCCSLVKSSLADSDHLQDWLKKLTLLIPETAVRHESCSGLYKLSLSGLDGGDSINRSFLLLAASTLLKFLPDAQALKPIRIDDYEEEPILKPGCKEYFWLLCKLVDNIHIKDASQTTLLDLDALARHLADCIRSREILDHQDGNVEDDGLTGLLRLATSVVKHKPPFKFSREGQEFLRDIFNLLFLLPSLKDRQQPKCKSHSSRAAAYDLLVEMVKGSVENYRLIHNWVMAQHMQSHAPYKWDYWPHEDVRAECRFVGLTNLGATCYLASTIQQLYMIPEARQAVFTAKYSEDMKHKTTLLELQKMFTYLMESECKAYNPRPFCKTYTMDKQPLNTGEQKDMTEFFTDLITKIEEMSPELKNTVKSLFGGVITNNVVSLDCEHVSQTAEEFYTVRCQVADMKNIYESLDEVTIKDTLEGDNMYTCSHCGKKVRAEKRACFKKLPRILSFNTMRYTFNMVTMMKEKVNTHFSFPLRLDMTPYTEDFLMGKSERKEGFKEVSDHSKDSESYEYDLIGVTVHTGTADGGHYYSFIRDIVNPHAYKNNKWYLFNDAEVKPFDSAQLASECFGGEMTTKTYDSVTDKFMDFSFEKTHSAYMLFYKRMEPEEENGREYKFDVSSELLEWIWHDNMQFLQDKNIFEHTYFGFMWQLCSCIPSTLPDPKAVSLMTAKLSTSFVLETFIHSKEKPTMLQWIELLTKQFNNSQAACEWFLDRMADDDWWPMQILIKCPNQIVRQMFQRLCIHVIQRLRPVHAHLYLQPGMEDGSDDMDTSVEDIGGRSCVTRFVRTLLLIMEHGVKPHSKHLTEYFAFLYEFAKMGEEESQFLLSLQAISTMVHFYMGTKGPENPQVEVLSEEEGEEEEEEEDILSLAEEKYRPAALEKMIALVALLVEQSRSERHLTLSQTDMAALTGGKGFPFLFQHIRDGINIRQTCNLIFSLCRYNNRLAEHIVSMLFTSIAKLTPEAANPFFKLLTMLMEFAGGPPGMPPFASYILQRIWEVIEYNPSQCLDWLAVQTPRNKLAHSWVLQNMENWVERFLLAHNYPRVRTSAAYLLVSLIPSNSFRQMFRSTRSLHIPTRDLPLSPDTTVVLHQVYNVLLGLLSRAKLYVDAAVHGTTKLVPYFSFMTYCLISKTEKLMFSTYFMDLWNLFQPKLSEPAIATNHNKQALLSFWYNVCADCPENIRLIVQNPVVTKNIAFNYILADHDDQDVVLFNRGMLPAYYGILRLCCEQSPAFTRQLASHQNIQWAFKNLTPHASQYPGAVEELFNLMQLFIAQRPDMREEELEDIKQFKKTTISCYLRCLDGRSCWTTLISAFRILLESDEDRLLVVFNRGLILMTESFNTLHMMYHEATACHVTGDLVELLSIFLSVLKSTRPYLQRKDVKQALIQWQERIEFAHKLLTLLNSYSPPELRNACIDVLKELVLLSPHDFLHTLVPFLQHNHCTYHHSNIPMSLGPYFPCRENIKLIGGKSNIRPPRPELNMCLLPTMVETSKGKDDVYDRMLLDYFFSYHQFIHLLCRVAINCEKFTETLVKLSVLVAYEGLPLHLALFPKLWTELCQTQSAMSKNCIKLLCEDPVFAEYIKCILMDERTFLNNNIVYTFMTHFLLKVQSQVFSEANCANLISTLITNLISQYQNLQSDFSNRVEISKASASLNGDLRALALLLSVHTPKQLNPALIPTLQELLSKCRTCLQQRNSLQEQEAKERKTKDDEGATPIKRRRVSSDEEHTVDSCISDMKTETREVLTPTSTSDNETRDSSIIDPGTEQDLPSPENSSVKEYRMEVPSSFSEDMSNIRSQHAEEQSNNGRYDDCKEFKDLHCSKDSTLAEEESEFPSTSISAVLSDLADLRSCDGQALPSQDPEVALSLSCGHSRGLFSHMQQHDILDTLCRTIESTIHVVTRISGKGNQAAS

O=C(CCl)N1CCC(c2noc3cc(F)ccc23)CC1
inactive: USP34 -0.276 | USP36 -0.165 | USP38 0.108 | USP39 0.43 | USP4 -0.235

From the supplement of paper PMC11732987, “Enantioselective OTUD7B fragment discovery through chemoproteomics screening and high-throughput optimisation” (Communications Chemistry, 2025)
